# Anthrax LF inh2 – Bacillus anthracis LF protease inhibitors, primary screen, biochemical, multiplex microsphere, MLPCN library. Lethal factor (Bacillus anthracis), P15917. multiplex microsphere protease cleavage assay. AID 588501, 2011. inhibition, % at 10 µM. actives 0.12% (n = 360,000)
# BoNT-F LC inh – BoNT/F light chain protease inhibitors, primary screen, biochemical, flow cytometry, MLPCN library. actives 0.22% (n = 360,000). inhibition, % at 10 µM. AID 588497, 2011. Multiplex microsphere protease cleavage assay. Botulinum neurotoxin type F light chain protease (Clostridium botulinum); in the data active = inhibition above about 35%, passing the limit was not always enough; inconclusive = no clear call, values can overlap the other calls
# Bead autofluor – flagged as autofluorescent in microsphere protease counterscreen. compound autofluorescence counterscreen, microsphere flow cytometry; hits give high values. fluorescence intensity (concentration not given with the values). actives 3.1% (n = 360,000). AID 624483; in the data active = fluorescence intensity above about 16000; inconclusive = no clear call, values can overlap the other calls
# BoNT-A LC inh2 – BoNT/A light chain protease inhibitors, primary screen, biochemical, flow cytometry, MLPCN library; AID 588499, 2011; inhibition, % at 10 µM; multiplex microsphere protease substrate cleavage; actives 0.17% (n = 360,000)
# TcdB inh – TcdB glycohydrolase inhibitors, primary screen, biochemical, single point, plate reader; Toxin B (Clostridioides difficile), P18177; TcdB glycohydrolase enzymatic assay; inhibition, % at 9.99 µM; actives 0.24% (n = 350,000); AID 652162, 2013; in the data active = inhibition above about 10%
# Target sequence (P18177 whole entry, looked up): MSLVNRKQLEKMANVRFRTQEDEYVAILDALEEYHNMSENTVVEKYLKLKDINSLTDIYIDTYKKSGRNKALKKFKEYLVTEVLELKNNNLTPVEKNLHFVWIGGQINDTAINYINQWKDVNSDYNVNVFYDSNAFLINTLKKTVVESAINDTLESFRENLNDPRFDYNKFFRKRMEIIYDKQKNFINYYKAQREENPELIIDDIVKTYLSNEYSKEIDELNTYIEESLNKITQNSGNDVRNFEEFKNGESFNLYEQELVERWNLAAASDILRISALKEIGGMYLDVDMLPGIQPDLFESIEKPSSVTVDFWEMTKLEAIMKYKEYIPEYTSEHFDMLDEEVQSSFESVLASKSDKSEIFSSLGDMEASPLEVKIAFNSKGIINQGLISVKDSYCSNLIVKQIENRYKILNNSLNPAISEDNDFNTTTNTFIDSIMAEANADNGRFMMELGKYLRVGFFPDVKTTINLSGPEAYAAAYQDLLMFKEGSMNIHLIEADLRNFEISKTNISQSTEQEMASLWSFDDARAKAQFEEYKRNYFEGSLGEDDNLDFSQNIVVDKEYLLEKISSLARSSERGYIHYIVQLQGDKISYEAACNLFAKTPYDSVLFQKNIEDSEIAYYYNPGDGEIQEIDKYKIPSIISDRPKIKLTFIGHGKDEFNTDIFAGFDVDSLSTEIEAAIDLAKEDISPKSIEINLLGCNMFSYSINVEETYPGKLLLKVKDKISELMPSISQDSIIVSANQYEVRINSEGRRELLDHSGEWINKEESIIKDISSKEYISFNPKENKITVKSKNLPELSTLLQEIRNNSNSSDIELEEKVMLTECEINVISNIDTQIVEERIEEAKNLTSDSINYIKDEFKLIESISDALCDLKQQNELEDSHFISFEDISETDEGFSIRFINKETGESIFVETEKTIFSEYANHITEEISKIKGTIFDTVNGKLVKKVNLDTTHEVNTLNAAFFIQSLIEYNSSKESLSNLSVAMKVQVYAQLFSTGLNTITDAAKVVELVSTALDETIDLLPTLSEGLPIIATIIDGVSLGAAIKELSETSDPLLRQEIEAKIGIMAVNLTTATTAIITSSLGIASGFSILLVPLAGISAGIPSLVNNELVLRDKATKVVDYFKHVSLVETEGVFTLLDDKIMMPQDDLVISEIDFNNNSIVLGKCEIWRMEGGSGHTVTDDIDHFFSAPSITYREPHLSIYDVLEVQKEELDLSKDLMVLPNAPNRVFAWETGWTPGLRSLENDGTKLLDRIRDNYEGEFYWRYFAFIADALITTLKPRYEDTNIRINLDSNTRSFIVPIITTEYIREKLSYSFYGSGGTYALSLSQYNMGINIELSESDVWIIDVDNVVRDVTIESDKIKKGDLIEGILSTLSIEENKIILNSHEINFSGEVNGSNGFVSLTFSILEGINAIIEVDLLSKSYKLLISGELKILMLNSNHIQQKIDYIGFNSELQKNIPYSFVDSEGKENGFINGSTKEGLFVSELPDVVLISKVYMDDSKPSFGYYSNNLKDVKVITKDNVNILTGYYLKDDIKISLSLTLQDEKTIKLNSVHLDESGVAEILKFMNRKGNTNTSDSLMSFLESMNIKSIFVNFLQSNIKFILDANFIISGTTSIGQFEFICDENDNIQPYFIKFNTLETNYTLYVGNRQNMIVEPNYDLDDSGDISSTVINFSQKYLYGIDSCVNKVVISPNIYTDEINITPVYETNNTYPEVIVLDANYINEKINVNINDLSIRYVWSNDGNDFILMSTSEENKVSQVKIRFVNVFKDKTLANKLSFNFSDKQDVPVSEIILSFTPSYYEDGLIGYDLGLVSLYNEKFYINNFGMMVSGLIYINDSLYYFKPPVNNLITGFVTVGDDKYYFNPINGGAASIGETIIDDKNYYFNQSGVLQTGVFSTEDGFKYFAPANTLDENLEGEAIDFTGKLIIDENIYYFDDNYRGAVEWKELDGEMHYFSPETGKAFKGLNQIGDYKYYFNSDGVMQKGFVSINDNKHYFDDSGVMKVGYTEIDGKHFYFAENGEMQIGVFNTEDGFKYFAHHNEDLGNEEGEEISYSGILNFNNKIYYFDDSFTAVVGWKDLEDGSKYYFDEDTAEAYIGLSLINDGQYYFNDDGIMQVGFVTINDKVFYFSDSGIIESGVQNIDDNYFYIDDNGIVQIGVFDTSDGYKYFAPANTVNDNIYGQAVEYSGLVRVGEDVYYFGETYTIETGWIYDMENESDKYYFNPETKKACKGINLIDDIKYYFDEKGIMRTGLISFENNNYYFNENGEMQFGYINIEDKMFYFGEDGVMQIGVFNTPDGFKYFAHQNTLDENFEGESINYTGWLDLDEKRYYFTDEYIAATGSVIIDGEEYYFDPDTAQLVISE
# A number is an active result; n = inactive; u = inconclusive; x = no result given. The full list was thinned out, with hits kept by preference. Cut-off read from the data, not from the text of the source, unless noted: active = inhibition above about 30%; inconclusive = no clear call, values can overlap the other calls; inactive = below that.
SMILES,Anthrax LF inh2,BoNT-F LC inh,Bead autofluor,BoNT-A LC inh2,TcdB inh
CCCN1[C@H](C(=O)N2CCN(C)CC2)[C@@H](CO)[C@@H]2Cn3c(ccc(-c4ccccc4F)c3=O)[C@@H]21,x,x,x,x,n
Cc1cc(NC(=O)c2cccc(Cl)c2)n[nH]1,n,n,n,n,n
COc1ccc(C(=O)NC(=S)NCc2ccc(-c3nc4ccccc4o3)cc2)cc1OC,n,n,21219,u,x
O=C(NCCN1CCOCC1)[C@]1(Cc2ccccc2)N=C(c2ccc(OCCCO)cc2)O[C@@H]1c1ccccc1,x,x,x,x,n
CCCOc1ccc(Cn2cnc3ccccc32)cc1,n,n,16239,n,n
CCNC(=O)Nc1ccc2c(c1)C(=O)N(C)[C@@H]1CC[C@H](CC(=O)Nc3ccccc3)O[C@@H]1CO2,x,x,x,x,n
Cc1ccc(OCC(=O)N2CCN(c3nnc(-c4ccccc4)c4ccccc34)CC2)cc1,n,n,n,n,x
Cc1ccc(-c2cnc3c(c2)C(=O)N([C@H](C)CO)C[C@H](C)[C@H](CN(C)C(=O)Cc2ccccc2)O3)cc1,x,x,x,x,n
Cc1cc(C)c(C#N)c(Nc2ccccc2)n1,n,n,21778,n,x
CNc1ccc(Br)cc(C(=O)/C=C/c2ccc3c(c2)OCO3)c1=O,n,n,n,n,x
COc1cc(NC(=O)CSc2ncccc2C(=O)OC(C)C)cc(OC)c1,n,n,23173,n,x
CN(C)CC1(c2ccccc2)CCCC1,n,n,17486,n,x
Cc1nn(Cc2ccc(Cl)cc2)c(C)c1NC(=O)c1cc(-c2ccc3c(c2)OCO3)on1,n,n,n,n,x
CC(C)NC(=O)N1C[C@H]2[C@@H](c3ccccc31)[C@@H](CO)N2C(=O)c1ccccc1F,x,x,x,x,n
O=C(NCC1CCCO1)/C(=C\c1cccc([N+](=O)[O-])c1)NC(=O)c1ccccc1 (stereo unspecified),n,n,n,n,n
COc1ccc(-c2nnc(CSc3nnc(-c4ccncc4)n3C3CCCCC3)o2)cc1OC,n,n,19681,u,x
CCOC(=O)c1c(N)sc(C(=O)N2CCOCC2)c1C,n,n,n,n,x
COc1ccc(/C=C2/CCOC2=O)cc1,n,n,n,n,x
CC(C)CC#Cc1ccc([C@H]2[C@H](CO)N3C(=O)CN(C(=O)Nc4ccc(F)cc4)C[C@@H]23)cc1,x,x,x,x,n
O=C(CCN1C(=O)c2ccccc2C1=O)NCc1ccncc1,n,n,n,n,x
N#Cc1c(NC(=O)CSc2nc3c(c(C(F)(F)F)n2)CCc2ccccc2-3)sc2c1CCCC2,n,n,22691,n,x
CC(C)NC(=O)Nc1cccc2c1O[C@@H](CN(C)C(=O)Nc1ccc(F)cc1)[C@@H](C)CN([C@H](C)CO)C2=O,x,x,x,x,n
COCCn1c(=O)sc2ccccc2c1=O,n,n,n,n,n
O=C(C[C@H]1CC[C@@H](NC(=O)c2cccnc2)[C@@H](CO)O1)NCc1ccncn1,x,x,x,x,n
COc1ccccc1S(=O)(=O)N[C@H]1CC[C@H](CC(=O)NCc2cc(F)cc(F)c2)O[C@@H]1CO,x,x,x,x,n
SMILES,Anthrax LF inh2,BoNT-F LC inh,Bead autofluor,BoNT-A LC inh2,TcdB inh
O=C(O)CC1S/C(=N/N=C/c2ccc(Br)cc2)N(c2ccccc2)C1=O (stereo unspecified),n,n,n,n,n
CCN1CCN(C(=O)C2c3cc(OC)c(OC)cc3C(=O)N(C)C2c2ccc(SC)cc2)CC1 (stereo unspecified),n,n,22280,u,x
Cc1ccc(/C=C2\CCC3=C2OC(N)=C(C#N)C3c2ccc(C)cc2)cc1 (stereo unspecified),n,42,n,n,x
S=c1[nH]nc(COc2ccc(Cl)cc2)o1,n,n,19965,u,x
O=C1C(Cl)=C(N2CCOCC2)C(=O)N1c1ccc(Br)cc1,30.4,n,n,n,n
CCOC(=O)c1sc2nc[nH]c(=O)c2c1C,n,n,n,n,x
CCC(Oc1ccccc1)C(=O)Nc1ccc(S(=O)(=O)NCC2CCCO2)cc1 (stereo unspecified),n,n,20336,n,x
COc1ccc(C2C3=C(CC(C)(C)CC3=O)Oc3ncn(Cc4ccco4)c(=N)c32)cc1 (stereo unspecified),n,36,n,n,x
COc1ccc(CCNC(=O)c2cc(-c3cc(Cl)cc(Cl)c3)oc2C)cc1,n,n,21204,n,x
Cc1cccc(NC(=O)c2cc3n(n2)C(C(F)(F)F)CC(c2ccc4c(c2)OCO4)N3)c1 (stereo unspecified),n,n,22193,n,x
CCOC(=O)c1sc2nc(OCCN3CCOCC3)cc(C)c2c1N,n,n,n,n,12
CCOP(=O)(OCC)c1nc(-c2cccc3ccccc23)oc1NCc1ccc(OC)cc1,n,n,n,n,n
O=C(Nn1c(-c2ccccc2)nc2ccccc2c1=O)C1CCC1,n,n,21456,n,x
O=C(NCCOCC(F)(F)C(F)F)c1cc(F)c(F)cc1Cl,n,n,20634,n,n
C[C@@H]1CN([C@H](C)CO)C(=O)c2cccc(NC(=O)CCCCCC(=O)Nc3ccccc3N)c2O[C@@H]1CN(C)S(=O)(=O)c1cccs1,x,x,x,x,n
Cc1cccc(N2C(=O)CC(N(C(=O)c3ccco3)c3cccc(C)c3)C2=O)c1 (stereo unspecified),n,n,17561,u,x
N/C(=N\OC(=O)Cc1ccc(-c2ccccc2)cc1)c1cccc([N+](=O)[O-])c1,n,n,16257,n,n
Brc1ccccc1OCCCn1cnc2ccccc21,n,n,19986,n,x
C[C@H]1CN([C@@H](C)CO)C(=O)c2cc(NC(=O)C3CC3)ccc2O[C@H]1CN(C)Cc1ccccc1,x,x,x,x,n
CC(=O)Nc1nonc1NC(=O)CSc1nc2ccccc2o1,n,n,22359,n,x
C[C@H](CO)N1C[C@H](C)[C@@H](CN(C)Cc2ccc(F)cc2)Oc2ncc(-c3ccccc3F)cc2C1=O,x,x,x,x,n
COc1cnc(-c2ccccn2)nc1Oc1ccc(Cl)cc1,n,n,16340,n,x
